Drawing on the supplement of paper PMC13380429, this text covers morphology score and SARS-CoV-2 infection rate for 28 compounds.

In test [1] the test system is Vero E6 infected with SARS-CoV-2. Nature of the test: morphology score (similarity to uninfected cells); higher = more like uninfected cells. The settings on record: 24 h.
The test system is the same in test [2]. Kind of test: SARS-CoV-2 infection rate relative to infected DMSO; higher = more infection, active = 60 or less. The following applies: 24 h.

As to `COc1nc(C)nc(Cl)c1NC1=NCCN1` [moxonidine] (10 µM), the morphology score in test [1] was found to be 0.0753. Also, the SARS-CoV-2 infection rate in test [2] is 102% (inactive).
On the same counts, the results for `CN(C)CC(c1ccc(O)cc1)C1(O)CCCCC1` (stereo unspecified) [desvenlafaxine] (10 µM) are 0.0229 and 106% (inactive).
On the same counts, the results for `C[C@@H](c1ncncc1F)[C@](O)(Cn1cncn1)c1ccc(F)cc1F` [voriconazole] (10 µM) are 0.0199 and 101% (inactive).
In turn, `NC(=O)c1ccc([N+](=O)[O-])cc1Cl` [aklomide] (10 µM) showed a morphology score in test [1] of -0.229. Also, the SARS-CoV-2 infection rate in test [2] is 114% (inactive).
On the same counts, the results for `C[C@@H](C1=C(CCN(C)C)Cc2ccccc21)c1ccccn1` (racemic) [dimetindene] (10 µM) are 0.121 and 94.8% (inactive).
On the same counts, the results for `CCO/N=C(\C(=O)N[C@@H]1C(=O)N2C(C(=O)[O-])=C(Sc3nc(-c4cc[n+](C)cc4)cs3)CS[C@H]12)c1nsc(NP(=O)(O)O)n1` [ceftaroline-fosamil] (10 µM) are 0.242 and 87.5% (inactive).
On the same counts, the results for `N#CCC1(n2cc(-c3ncnc4[nH]ccc34)cn2)CN(C2CCN(C(=O)c3ccnc(C(F)(F)F)c3F)CC2)C1` [itacitinib] (10 µM) are 0.22 and 97.5% (inactive).
Regarding `COc1ccc2c(c1)c(CC(=O)N1CCOCC1)c(C)n2C(=O)c1ccc(Cl)cc1` (10 µM), the morphology score in test [1] was determined as 0.131. In test [2], the SARS-CoV-2 infection rate is 112% (inactive).
The corresponding values for `Cc1cc(C2CCCCC2)n(O)c(=O)c1` [ciclopirox] (0.833333 µM) are 0.0975 and 96.5% (inactive).
Regarding `O=C(O)c1cc(O)c(O)c(O)c1` [gallic-acid] (10 µM), the morphology score in test [1] is -0.19. Also, the SARS-CoV-2 infection rate in test [2] was 110% (inactive).
The corresponding values for `Cc1cn2c(N)c(Cl)cc(C(=O)NCC3CCN(CC(C)C)CC3)c2n1` (10 µM) are 0.221 and 103% (inactive).
On the same counts, the results for `Cc1cc(Oc2ccc3nc(COc4ccc(CC5SC(=O)NC5=O)cc4)n(C)c3c2)cc(C)c1N` (stereo unspecified) [efatutazone] (10 µM) are 0.36 and 93.5% (inactive).
The corresponding values for `Nc1cc(-c2ccncc2)c[nH]c1=O` [amrinone] (10 µM) are 0.00166 and 112% (inactive).
For `CC(=O)O[C@]1(C(C)=O)CC[C@H]2[C@@H]3CCC4=CC(=O)CC[C@]4(C)[C@H]3CC[C@@]21C` [hydroxyprogesterone-acetate] (10 µM), in test [1], the morphology score came out at 0.0136. Also, the SARS-CoV-2 infection rate in test [2] was 104% (inactive).
On the same counts, the results for `N[C@@H](CC(=O)Nc1ccc(Oc2cc(F)c(F)cc2Br)cc1)C(=O)O` (10 µM) are 0.233 and 98% (inactive).
Compound `CC(C)(Oc1ccc(CCNC(=O)c2ccc(Cl)cc2)cc1)C(=O)O` [bezafibrate] (10 µM) showed a morphology score in test [1] of 0.0236. The SARS-CoV-2 infection rate in test [2] is 104% (inactive).
The corresponding values for `N#C/C(=C\c1cccn1S(=O)(=O)c1cccc([N+](=O)[O-])c1)S(=O)(=O)c1ccc(F)cc1` (10 µM) are -0.181 and 109% (inactive).
On the same counts, the results for `N=C(NCCCCCCNC(=N)NC(=N)Nc1ccc(Cl)cc1)NC(=N)Nc1ccc(Cl)cc1` [chlorhexidine] (0.833333 µM) are 0.277 and 58% (active).
On the same counts, the results for `CN(C)c1nc(N(C)C)nc(N(C)C)n1` [altretamine] (10 µM) are -0.171 and 114% (inactive).
Turning to `COC(=O)N[C@H](C(=O)N1CCC[C@H]1c1ncc(-c2ccc(-c3ccc(-c4cnc([C@@H]5CCCN5C(=O)[C@@H](NC(=O)OC)C(C)C)[nH]4)cc3)cc2)[nH]1)C(C)C` [daclatasvir] (10 µM), in test [1], the morphology score is 0.0693. The SARS-CoV-2 infection rate in test [2] is 90.5% (inactive).
The corresponding values for `CCN1C(=O)CNc2ncc(-c3ccc(-c4nc[nH]n4)nc3C)nc21` (10 µM) are -0.0465 and 96.5% (inactive).
The corresponding values for `CN(C)C(=O)c1cc2cnc(Nc3ccc(N4CCNCC4)cn3)nc2n1C1CCCC1` [ribociclib] (10 µM) are 0.244 and 113% (inactive).
In test [1], `C#C[C@]1(OC(C)=O)CC[C@H]2[C@@H]3CCC4=CC(=O)CC[C@@H]4[C@H]3CC[C@@]21C` [norethindrone-acetate] (10 µM) yielded a morphology score of -0.146. Also, the SARS-CoV-2 infection rate in test [2] is 106% (inactive).
In test [1], `Cc1cccc(C)c1NC(=O)[C@@H](C)N` [tocainide] (10 µM) gave a morphology score of -0.0832. For the same compound, in test [2], the SARS-CoV-2 infection rate is 109% (inactive).
In turn, `O=C(C[C@H]1CC(c2ccc(F)cc2F)=NO1)N1CCOCC1` (racemic) (10 µM) yielded a morphology score in test [1] of 0.00815. Besides, the SARS-CoV-2 infection rate in test [2] is 103% (inactive).
The corresponding values for `O=C(Oc1ccccc1C(=O)O)c1ccccc1O` [sasapyrine] (10 µM) are 0.0337 and 108% (inactive).
The corresponding values for `O=[N+]([O-])c1cc(Cl)ccc1S(=O)(=O)N1CCN(Cc2ccccc2)CC1` (10 µM) are -0.0654 and 112% (inactive).
Consider `N=C1N[C@H]2[C@H](CS[C@H]2CCCCC(=O)O)N1` [2-iminobiotin] (10 µM), for which the morphology score in test [1] came out at 0.0808. In addition, the SARS-CoV-2 infection rate in test [2] was 99% (inactive).
